Counter-ions that a name gives are not always drawn.

Among the data in the supplement of paper PMC12494721 are growth values, retold here.

For this experiment, the system named is Klebsiella aerogenes DSM 30053. Nature of the experiment: growth (OD595) fold change vs plate DMSO controls (fold change (ratio)); higher = more growth. As to conditions: 20 µM; incubation time: 27 h, anaerobic, 37 °C. Summed up: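 Growth is calculated as fold change against the median of the DMSO control wells on each plate. Readings at 595 nm from anaerobic mGAM cultures (96-well, 27 h, 37 °C) were blank-subtracted, background-corrected with 20 µM compound solutions in water, and converted to OD by a calibration factor of 5. Fold changes above 1.5 were recorded as NA, and results are means of 2 biological replicates.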
Take `C=C[C@H]1CN2CC[C@H]1C[C@H]2[C@H](OC(=O)OCC)c1ccnc2ccc(OC)cc12` [Quinine ethyl carbonate]: the growth worked out at 1.01.
For `S=C(NC1CCCCC1)N1CCC(c2cnc[nH]2)CC1` [Thioperamide maleate] the value was 1.02.
On to `N#Cc1sc2c(=O)c3ccccc3c(=O)c=2sc1C#N`, for which the growth worked out at 0.963.
Consider `CC(=O)OC1CN2CCC1CC2` (configuration not stated) [Aceclidine hydrochloride], for which the growth amounted to 1.01.
For `C1=Cc2cccc3cccc1c23` [Acenaphthylene] the value was 0.96.
In the case of `CS(=O)(=O)c1ccc(C(=O)C2C(=O)CCCC2=O)c([N+](=O)[O-])c1`, the growth was 1.
Turning to `CCN(CC)CCOC(=O)C(O)(c1ccccc1)c1ccccc1` [Benactyzine hydrochloride], the growth came out at 1.01.
For `c1ccc2c(c1)Nc1ccccc1S2` [Phenothiazine] the value was 0.937.
As to `CCC1(C)CC(=O)NC(=O)C1` [Bemegride], the growth came to 1.04.
Regarding `CNC(=O)/C=C(\C)OP(=O)(OC)OC`, the growth came to 1.01.
The same measure for `CC[N+]1(C)CCCC(OC(=O)C(O)(c2ccccc2)c2ccccc2)C1` (configuration not stated) [Pipenzolate bromide]: 0.994.
For `CC(C)(C)c1ccc(CSc2cnn(C(C)(C)C)c(=O)c2Cl)cc1` the value was 1.01.
For `CSc1nc(NC(C)C)nc(NC(C)C)n1`, the growth stood at 1.02.
The same measure for `O=C(Nc1ccc(F)cc1F)c1cccnc1Oc1cccc(C(F)(F)F)c1`: 1.03; for `O=C(CCCN1CCC2(CC1)C(=O)NCN2c1ccccc1)c1ccc(F)cc1` [Spiperone]: 0.968.
The same measure for `CCOCN(C(=O)CCl)c1c(C)cccc1CC`: 0.997; for `ClC1C(Cl)C(Cl)C(Cl)C(Cl)C1Cl` (configuration not stated): 1; for `CCSC(C)CC1CC(=O)C(/C(CC)=N/OC/C=C/Cl)=C(O)C1` (mixture of isomers): 0.988.
As for `O=P1(N(CCCl)CCCl)NCCCO1` (configuration not stated) [Cyclophosphamide], the growth was found to be 0.997.
The same measure for `CN1[C@@H]2C[C@@H](OC(=O)[C@H](CO)c3ccccc3)C[C@H]1[C@@H]1O[C@@H]12` [Scopolamine hydrochloride]: 1.03.
For the molecule `COP(=S)(OC)SCN1C(=O)c2ccccc2C1=O`, the growth is 1.05.
For `CC(C)N(C)S(=O)(=O)NC(=O)c1cc(-n2c(=O)cc(C(F)(F)F)n(C)c2=O)c(F)cc1Cl` the value was 1.
In the case of `CN/C(=N/CC1CCOC1)N[N+](=O)[O-]` (configuration not stated), the growth was 1.01.
For `CC(=O)O[C@H]1C[C@H](O[C@H]2[C@@H](O)C[C@H](O[C@H]3[C@@H](O)C[C@H](O[C@H]4CC[C@@]5(C)[C@H](CC[C@@H]6[C@@H]5C[C@@H](O)[C@]5(C)[C@@H](C7=CC(=O)OC7)CC[C@]65O)C4)O[C@@H]3C)O[C@@H]2C)O[C@H](C)[C@H]1O[C@@H]1O[C@H](CO)[C@@H](O)[C@H](O)[C@H]1O` [Lanatoside C] the value was 0.998; for `NC(=O)C[S+]([O-])C(c1ccccc1)c1ccccc1` (configuration not stated) [Modafinil], 0.712; for `CCn1cc(C(=O)O)c(=O)c2cc3c(cc21)OCO3` [Oxolinic acid], 0.348.
As to `c1ccc2c(c1)cc1ccc3cccc4ccc2c1c34` [Benzo[a]pyrene], the growth amounted to 1.06.
`CCNC(=O)NC(=O)/C(C#N)=N/OC`: the growth was found to be 1.
`CNC(=O)Oc1ccc2c(c1)[C@]1(C)CCN(C)[C@@H]1N2C` [Eserine hemisulfate salt]: the growth was determined as 0.988.
For `Oc1ccc2c3c1O[C@H]1[C@@H](O)CC[C@@]4(O)[C@@H](C2)N(CC2CCC2)CC[C@]314` [Nalbuphine hydrochloride] the value was 0.923; for `CON(C)C(=O)Nc1ccc(Cl)c(Cl)c1`, 1.01; for `C=CC(N)=O` [Acrylamide], 0.977.
For `Nc1ccncc1` [Dalfampridine] the value was 1.02; for `CC(=O)O[C@H]1C[C@@H]2CC[C@@H]3[C@H](CC[C@@]4(C)[C@H]3C[C@H]([N+]3(C)CCCCC3)[C@@H]4OC(C)=O)[C@@]2(C)C[C@@H]1[N+]1(C)CCCCC1` [Pancuronium bromide], 1.1; for `CC(C)(C)C(O)(CCc1ccc(Cl)cc1)Cn1cncn1` (configuration not stated), 1.01.
With `CCNC1(c2cccs2)CCCCC1=O` (configuration not stated) [Tiletamine hydrochloride], the growth amounted to 0.995.
Regarding `COc1ccc(OC)c(C(O)C(C)N)c1` (configuration not stated) [Methoxamine hydrochloride], the growth stood at 0.696.
